The values below come from PubChem BioAssay (NCATS).

Results filed as inconclusive are left out. Calls of active or inactive are those of the source. Unless noted, the call rests on the fitted dose curve.

Assay [1] can be described thus: qHTS for Inhibitors of the Functional Ribonucleoprotein Complex (vRNP) of Lassa (LASV) Arenavirus: LASV Primary Screen - GLuc reporter signal (AID 1347082; calls by dose curve; tested in HEK293 reporter line; further: nearly all actives have a fitted effect of over 60% in size; further: potency means the concentration at half of the fitted maximal effect; on activity change, negative = inhibition: on the % scale 0 is the no-effect control and ±100 the full control effect).
Assay [2] in a line: qHTS for Inhibitors of the Functional Ribonucleoprotein Complex (vRNP) of Lassa (LASV) Arenavirus: Viability assay - alamar blue signal for LASV Primary Screen (AID 1347083; calls by dose curve; tested in HEK293 reporter line; further: nearly all actives have a fitted effect of over 80% in size; further: potency means the concentration at half of the fitted maximal effect; on activity change, negative = reduced viability: on the % scale 0 is the no-effect control and ±100 the full control effect). For orientation: In qHTS, concentration-response curves come from the screen itself.
In assay [3] the target is Nucleoprotein (Lymphocytic choriomeningitis virus (strain Armstrong)) (UniProt P09992). The assay is described as follows: qHTS for Inhibitors of the Functional Ribonucleoprotein Complex (vRNP) of Lymphocytic Choriomeningitis Arenaviruses (LCMV): LCMV Primary Screen - GLuc reporter signal (AID 1347086). Further: nearly all actives have a fitted effect of over 70% in size. Further: potency means the concentration at half of the fitted maximal effect.
Sequence of Nucleoprotein (Lymphocytic choriomeningitis virus (strain Armstrong)) (P09992 whole entry, looked up): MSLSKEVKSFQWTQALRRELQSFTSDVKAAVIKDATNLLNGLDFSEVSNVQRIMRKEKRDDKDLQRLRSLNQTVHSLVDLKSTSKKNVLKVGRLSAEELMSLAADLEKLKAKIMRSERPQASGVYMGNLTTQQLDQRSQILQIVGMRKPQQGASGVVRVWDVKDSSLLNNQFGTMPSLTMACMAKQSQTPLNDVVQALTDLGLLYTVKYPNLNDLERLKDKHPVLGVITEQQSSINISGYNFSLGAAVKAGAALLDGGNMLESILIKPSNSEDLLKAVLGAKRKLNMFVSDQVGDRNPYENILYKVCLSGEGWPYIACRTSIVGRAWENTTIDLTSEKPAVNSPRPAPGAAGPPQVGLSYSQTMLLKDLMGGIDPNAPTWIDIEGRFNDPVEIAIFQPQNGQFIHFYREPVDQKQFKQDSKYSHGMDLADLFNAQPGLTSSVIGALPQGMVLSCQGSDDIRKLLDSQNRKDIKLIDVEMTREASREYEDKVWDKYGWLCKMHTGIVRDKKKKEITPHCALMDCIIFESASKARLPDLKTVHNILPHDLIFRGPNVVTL
Assay [4] in a line: Cytotoxicity counterscreen for inhibitors of SARS-CoV-2 cell entry (AID 1645845). Further: nearly all actives have a fitted effect of over 50% in size. Further: potency means the concentration at half of the fitted maximal effect. In a few lines:
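Counterscreen run in the same HEK293-ACE2 line as the pseudotyped-particle entry assay, without particles. Viability after 48 h at 37 C was read as ATP luminescence, scaled between cell-containing and cell-free wells.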
For orientation: Counterscreens check selectivity or assay interference.

Assay [5] deals with Glucocorticoid receptor (Homo sapiens) (UniProt P04150). The assay is described as follows: GR-EFC Redistribution (AID 451). Further: potency means the concentration at half of the fitted maximal effect. Conditions: CHO-K1 GR-EFC translocation, beta-gal luminescence, 2 h. An outline of the steps:
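CHO-K1 cells expressing nuclear EA and GR-ED fragments of b-gal; compounds titrated up to 46 uM final, 2 h at 37 C. GR nuclear translocation read as complemented b-gal luminescence after 1 h RT detection.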

Assay [6] has as its target Mitogen-activated protein kinase 10 (Mus musculus) (UniProt Q61831). The assay is described as follows: JNK3 AlphaScreen Assay (AID 530; active means well fitted curve in either direction with a large enough effect, not every such curve was filed as active;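 further: kinase came from lysate of stimulated human HepG2 cells; signal reports phosphorylation of biotinylated GST-cJun 1-79 at Ser73 with 10 µM ATP; on the % scale 0 is the no-effect control and ±100 the full control effect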). An outline of the steps: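 HepG2 lysate (IL-1b/TNFa pre-activated) + biotin-GST-cJun 1-79 + anti-pSer73 cJun; cpd titration, 15 min RT; ATP 10 uM start; Tris pH 7.6, MgCl2, DTT, vanadate; beads in EDTA buffer; AlphaScreen.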
In assay [7] the target is 3',5'-cyclic-AMP phosphodiesterase 4B (Homo sapiens) (UniProt Q07343). The assay is described as follows: qHTS Assay for Inhibitors of PDE-IV (AID 607; active means well fitted activation curve with a large enough effect in the main read-out, with a control signal flat, not every such curve was filed as active; further: % of control where 0% means no effect). In a few lines:
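Cell-based read-out of cAMP via a modified cyclic nucleotide-gated channel and membrane potential dye (535/590 nm) in HEK293 cells expressing PDE4 endogenously. Compounds tested up to 22.9 uM final; 100 uM RO 20-1724 reference.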

Assay [8] has as its target Cytochrome P450 3A4 (Homo sapiens) (UniProt P08684). The assay is described as follows: qHTS Assay for Activators of Cytochrome P450 3A4 (AID 885; active means well fitted curve in the direction sought with a large enough effect; an effect the other way counts as inactive or inconclusive; further: nearly all actives have a fitted effect of over 65% in size). An outline of the steps: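 Luminescent readout of luciferin formed from 25 uM Luciferin-PPXE (KM level) by 20 nM CYP3A4 in 200 mM KPO4, with 60 min NADPH-driven reaction at room temperature after 10 min compound exposure. Ketoconazole (57 uM) defined 100% inhibition.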

Assay [9] deals with Cytochrome P450 2D6 (Homo sapiens) (UniProt P10635). As to the kind of experiment: qHTS Assay for Inhibitors and Substrates of Cytochrome P450 2D6 (AID 891; active means well fitted curve in the direction sought with a large enough effect; an effect the other way counts as inactive or inconclusive;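 further: luciferin methyl ether substrate demethylated by CYP2D6 with NADPH regeneration; on the % scale 0 is the no-effect control and ±100 the full control effect; nearly all actives have a fitted effect of over 60% in size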). In a few lines:
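Luminescent read-out of luciferin formed by 5 nM human CYP2D6 demethylating 30 uM Luciferin-ME EGE (Km level) over 60 min at room temperature after NADPH regeneration addition. Data normalized to full inhibition by 1.43 uM quinidine.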

Assay [10] addresses Cytochrome P450 2C19 (Homo sapiens) (UniProt P33261). As to the kind of experiment: qHTS Assay for Inhibitors and Substrates of Cytochrome P450 2C19 (AID 899; active means well fitted curve in the direction sought with a large enough effect; an effect the other way counts as inactive or inconclusive; further: on the % scale 0 is the no-effect control and ±100 the full control effect; nearly all actives have a fitted effect of over 60% in size). An outline of the steps: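 Luminescent read-out of luciferin formed from Luciferin-H EGE (10uM, equal to KM). Enzyme 5nM in 50mM KPO4; compound added, 10 min at 37C, then NADPH regenerating system for 60 min at 37C. Full inhibition defined by 57uM ketoconazole.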

Assay [11] is described as follows: Confirmation and Secondary Assay for Modulators of Hemoglobin Beta Chain Splicing at IVS2 705 locus (AID 930; active means well fitted curve in the direction sought with a large enough effect; an effect the other way counts as inactive or inconclusive;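 further: HeLa cells stably expressing the EGFP-705 splicing reporter; GFP fluorescence per well restored by corrected splicing of the IVS2-705 intron in EGFP; % of control where 0% means no effect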). In a few lines: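 HeLa EGFP-705 reporter; 500 cells/well, o/n 37C 5% CO2; cpd 2 d; 488 ex/500-520 em laser scan; total peak GFP intensity/well. Ref: 500 nM […] antisense PNA.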
Assay [12] has as its target DNA dC->dU-editing enzyme APOBEC-3G (Homo sapiens) (UniProt Q9HC16). As to the kind of experiment: qHTS for inhibitors of Vif-A3G interactions: Validation (AID 588379; active means well fitted curve in the direction sought with a large enough effect; an effect the other way counts as inactive or inconclusive; further: 0% is about no effect). In a few lines:
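Yellow fluorescence (Ex 488, Em 500-530) of Vif-coexpressing HeLa A3G-eYFP cells, scanned by Acumen cytometer, reports blocked A3G degradation. Cells plated at 700/well overnight at 37 deg C before compound addition, then a further overnight compound incubation at 37 deg C.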

Assay [13] has as its system Zika virus NS2B-NS3 protease. The assay is described as follows: Primary screen GU AMC qHTS for Zika virus inhibitors (AID 1347154; active means well fitted curve in the direction sought with a large enough effect; an effect the other way counts as inactive or inconclusive;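 further: 0% = no-inhibitor control and -100% = no-enzyme control; nearly all actives have a fitted effect of over 70% in size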). An outline of the steps:
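Unlinked Zika NS2B hydrophilic domain–NS3 protease complex at 25 nM in 10 mM Tris-HCl pH 8.0, 0.01% Tween 20, with an AMC peptide substrate. Fluorescence change (340/450 nm) over 15 min at room temperature, normalized to controls, fitted to 4-parameter Hill.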

Assay [14] can be described thus: Primary qHTS for Huh7 cytotoxicity: counterscreen for inhibitors of MERS-S pseudotyped particle cell entry (AID 1479147). The following applies: outcome: dose series up to 57.1 µM unless noted.
Assay [15] is described as follows: Primary qHTS for inhibitors of MERS-S pseudo-typed particle cell entry (AID 1479149). Further: nearly all actives have a fitted effect of over 60% in size.
Assay [16] in a line: Primary qHTS for Vero E6 cytotoxicity: counterscreen for inhibitors of SARS-S pseudo-typed particle cell entry (AID 1479150). Further: on the % scale 0 is the no-effect control and ±100 the full control effect. The following applies: outcome: dose series up to 57.1 µM unless noted.
A short description of assay [17]: Primary qHTS to identify inhibitors of SARS-CoV-2 cell entry (AID 1645846). Further: nearly all actives have a fitted effect of over 45% in size. The following applies: activity change, negative = inhibition: at 57.1 µM (top of the series) unless noted. In a few lines:
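Data are normalized to wells receiving SARS-CoV-2-S pseudoparticles and those given bald particles. Entry signal was luciferase luminescence in stable hACE2 Expi293F cells, 48 hr post-infection, after 1 hr compound pretreatment.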

Assay [18] in a line: Confirmatory qHTS for VERO E6 Cytotoxicity Assay: Counterscreen for SARS-CoV-2 CPE Assay (AID 1508605).
Assay [19] can be described thus: Confirmatory qHTS for activators (rescue) of SARS-CoV-2 Cytopathic Effect (CPE) (AID 1508606). Further: potency means the concentration at half of the fitted maximal effect; nearly all actives have a fitted effect of over 70% in size.
Assay [20] can be described thus: VSVG counterscreen qHTS to identify inhibitors of SARS-CoV-2 cell entry (AID 1645847). Further: potency means the concentration at half of the fitted maximal effect; nearly all actives have a fitted effect of over 65% in size. In a few lines:
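Counterscreen using VSV-G (not spike) pseudotyped MLV particles on ACE2-expressing Expi293F cells after 1 h compound preincubation; infection ran 48 h at 37 °C. Data normalized to VSV-G PP and bald-PP wells.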

Assay [21] addresses Alpha-galactosidase (Coffea arabica) (UniProt Q42656). As to the kind of experiment: Counterscreen for Glucocerebrosidase Inhibitors: qHTS Assay for Coffee Bean alpha-Galactosidase at pH 4.5 (AID 957; active means well fitted curve in the direction sought with a large enough effect; an effect the other way counts as inactive or inconclusive;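 further: plate controls were enzyme alone for no effect and no enzyme for full effect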). An outline of the steps:
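Quantitative HTS of compounds (0.7 nM to 77 uM) against coffee bean alpha-galactosidase at pH 4.5, measuring 4-methylumbelliferone fluorescence released from 80 uM substrate.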

Assay [22] has the same target. The assay is described as follows: Counterscreen for Glucocerebrosidase Inhibitors: qHTS Assay for Coffee Bean alpha-Galactosidase at pH 5.9 (AID 998; active means well fitted curve in the direction sought with a large enough effect; an effect the other way counts as inactive or inconclusive;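 further: plate controls were uninhibited enzyme for no effect and no-enzyme basal signal for full effect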). An outline of the steps:
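Enzyme 2 nM + cpd (0.7 nM–77 uM titration) + 4-MU-alpha-Gal 80 uM, pH 5.9 citrate/Tween-20, RT 20 min, NaOH/glycine stop pH 10, fluor 365/440. Normalized to no-enzyme and full-activity controls; Hill-fit AC50.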

A short description of assay [23]: qHTS for Inhibitors of the Functional Ribonucleoprotein Complex (vRNP) of Lymphocytic Choriomeningitis Arenaviruses (LCMV): Viability assay - alamar blue signal for LCMV Primary Screen (AID 1347085; calls by dose curve; tested in HEK293 reporter line; further: on the % scale 0 is the no-effect control and ±100 the full control effect; nearly all actives have a fitted effect of over 80% in size).
Assay [24] in a line: qHTS profiling of the MIPE4 collection as inhibitors of Plasmodium falciparum (3D7) proliferation (AID 743344; call rule not given here;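 further: scaled between DMSO vehicle wells and 0.29 µM artemisinin as full inhibition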). The following applies: P. falciparum 3D7 in erythrocytes, SYBR Green DNA fluorescence, 72 h; at 28.5 µM (top of the series) unless noted. In a few lines: (§1)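 Parasite DNA was quantified by SYBR Green I fluorescence (ex 485, em 535 nm) after overnight lysis in saponin/Triton buffer at room temperature. Cultures at 0.3% parasitemia and 2.5% hematocrit were first exposed to compound for 72 h at 37 C; signals were normalised to artemisinin (0.29 uM) and vehicle wells.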

Assay [25] is described as follows: qHTS profiling of the MIPE4 collection as inhibitors of Plasmodium falciparum (DD2) proliferation (AID 743345; call rule not given here). Conditions: P. falciparum Dd2 in erythrocytes, SYBR Green DNA, 72 h; at 28.5 µM (top of the series) unless noted. An outline of the steps: as §1
The nature of assay [26]: qHTS profiling of the MIPE4 collection as inhibitors of Plasmodium falciparum (DD2) proliferation (Rep 2) (AID 743346; call rule not given here). Conditions: P. falciparum Dd2 in erythrocytes, SYBR Green DNA, 72 h; at 28.5 µM (top of the series) unless noted. In a few lines:
as §1

Sequence of Alpha-galactosidase (Coffea arabica) (Q42656 whole entry, looked up): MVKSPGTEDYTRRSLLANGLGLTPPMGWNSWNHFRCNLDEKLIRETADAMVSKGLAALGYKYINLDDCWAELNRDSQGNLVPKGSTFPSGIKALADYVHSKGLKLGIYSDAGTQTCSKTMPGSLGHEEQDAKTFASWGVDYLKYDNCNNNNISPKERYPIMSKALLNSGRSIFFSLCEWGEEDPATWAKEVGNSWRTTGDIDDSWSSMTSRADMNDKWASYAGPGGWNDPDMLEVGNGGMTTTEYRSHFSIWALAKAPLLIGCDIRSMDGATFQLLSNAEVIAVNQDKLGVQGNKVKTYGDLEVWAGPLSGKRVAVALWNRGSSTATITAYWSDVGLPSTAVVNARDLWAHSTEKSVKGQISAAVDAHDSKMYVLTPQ
Sequence of Cytochrome P450 3A4 (Homo sapiens) (P08684 whole entry, looked up): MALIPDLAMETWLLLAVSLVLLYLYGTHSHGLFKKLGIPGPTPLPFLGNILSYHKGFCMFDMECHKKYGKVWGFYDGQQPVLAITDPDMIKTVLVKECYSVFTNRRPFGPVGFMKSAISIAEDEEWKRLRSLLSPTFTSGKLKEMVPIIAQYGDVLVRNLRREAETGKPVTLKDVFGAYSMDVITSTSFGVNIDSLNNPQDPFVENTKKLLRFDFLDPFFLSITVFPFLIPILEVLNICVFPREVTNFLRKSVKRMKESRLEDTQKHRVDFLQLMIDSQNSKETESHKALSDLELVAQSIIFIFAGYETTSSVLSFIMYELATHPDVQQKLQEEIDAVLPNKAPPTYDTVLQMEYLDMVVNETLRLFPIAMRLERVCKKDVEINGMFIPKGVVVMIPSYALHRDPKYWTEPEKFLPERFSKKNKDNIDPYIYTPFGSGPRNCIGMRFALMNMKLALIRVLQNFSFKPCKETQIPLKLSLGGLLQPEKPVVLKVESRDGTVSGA
Sequence of DNA dC->dU-editing enzyme APOBEC-3G (Homo sapiens) (Q9HC16 whole entry, looked up): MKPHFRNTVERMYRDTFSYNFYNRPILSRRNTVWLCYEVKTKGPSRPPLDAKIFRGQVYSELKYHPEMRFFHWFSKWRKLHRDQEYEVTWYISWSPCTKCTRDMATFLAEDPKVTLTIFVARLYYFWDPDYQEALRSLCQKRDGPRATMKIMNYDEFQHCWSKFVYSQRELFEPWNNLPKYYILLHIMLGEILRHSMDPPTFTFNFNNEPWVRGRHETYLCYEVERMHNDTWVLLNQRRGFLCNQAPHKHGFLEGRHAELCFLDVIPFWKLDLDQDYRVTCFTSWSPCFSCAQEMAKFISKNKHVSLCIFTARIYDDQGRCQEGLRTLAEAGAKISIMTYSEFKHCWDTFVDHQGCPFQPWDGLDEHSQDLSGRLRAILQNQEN
Sequence of Cytochrome P450 2D6 (Homo sapiens) (P10635 whole entry, looked up): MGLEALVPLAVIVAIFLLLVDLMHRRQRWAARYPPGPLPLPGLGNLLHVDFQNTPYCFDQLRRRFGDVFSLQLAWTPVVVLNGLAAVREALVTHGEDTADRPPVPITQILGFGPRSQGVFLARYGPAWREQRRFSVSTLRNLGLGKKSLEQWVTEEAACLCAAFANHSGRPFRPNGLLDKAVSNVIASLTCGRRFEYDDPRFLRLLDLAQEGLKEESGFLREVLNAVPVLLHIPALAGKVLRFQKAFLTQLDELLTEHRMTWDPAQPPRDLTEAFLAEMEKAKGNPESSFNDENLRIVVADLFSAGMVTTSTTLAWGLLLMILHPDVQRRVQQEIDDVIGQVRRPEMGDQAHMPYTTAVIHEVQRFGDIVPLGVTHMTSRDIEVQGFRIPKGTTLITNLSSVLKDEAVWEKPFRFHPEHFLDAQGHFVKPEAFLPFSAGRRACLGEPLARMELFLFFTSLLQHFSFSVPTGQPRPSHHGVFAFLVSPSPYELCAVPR
Sequence of Glucocorticoid receptor (Homo sapiens) (P04150 whole entry, looked up, the tested form may be a part): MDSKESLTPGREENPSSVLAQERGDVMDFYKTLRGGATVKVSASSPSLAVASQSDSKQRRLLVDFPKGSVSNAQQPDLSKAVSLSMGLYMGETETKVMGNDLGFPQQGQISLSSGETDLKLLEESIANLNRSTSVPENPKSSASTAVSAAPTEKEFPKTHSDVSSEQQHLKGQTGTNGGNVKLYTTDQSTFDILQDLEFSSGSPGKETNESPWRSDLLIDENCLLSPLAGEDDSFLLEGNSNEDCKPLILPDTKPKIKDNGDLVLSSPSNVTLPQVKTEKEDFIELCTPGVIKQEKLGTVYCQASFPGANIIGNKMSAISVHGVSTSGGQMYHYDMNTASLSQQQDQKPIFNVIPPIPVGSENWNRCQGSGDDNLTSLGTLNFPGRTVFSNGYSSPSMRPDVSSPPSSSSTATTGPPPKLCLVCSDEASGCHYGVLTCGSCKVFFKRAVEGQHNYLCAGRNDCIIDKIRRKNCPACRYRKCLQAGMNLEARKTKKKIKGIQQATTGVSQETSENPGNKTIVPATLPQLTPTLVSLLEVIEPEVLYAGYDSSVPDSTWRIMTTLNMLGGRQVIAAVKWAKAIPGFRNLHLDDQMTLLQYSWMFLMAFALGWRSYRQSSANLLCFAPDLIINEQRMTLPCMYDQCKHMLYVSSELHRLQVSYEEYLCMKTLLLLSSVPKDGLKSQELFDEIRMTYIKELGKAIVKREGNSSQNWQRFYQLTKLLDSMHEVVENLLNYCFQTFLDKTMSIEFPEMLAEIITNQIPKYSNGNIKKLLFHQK
Sequence of Cytochrome P450 2C19 (Homo sapiens) (P33261 whole entry, looked up): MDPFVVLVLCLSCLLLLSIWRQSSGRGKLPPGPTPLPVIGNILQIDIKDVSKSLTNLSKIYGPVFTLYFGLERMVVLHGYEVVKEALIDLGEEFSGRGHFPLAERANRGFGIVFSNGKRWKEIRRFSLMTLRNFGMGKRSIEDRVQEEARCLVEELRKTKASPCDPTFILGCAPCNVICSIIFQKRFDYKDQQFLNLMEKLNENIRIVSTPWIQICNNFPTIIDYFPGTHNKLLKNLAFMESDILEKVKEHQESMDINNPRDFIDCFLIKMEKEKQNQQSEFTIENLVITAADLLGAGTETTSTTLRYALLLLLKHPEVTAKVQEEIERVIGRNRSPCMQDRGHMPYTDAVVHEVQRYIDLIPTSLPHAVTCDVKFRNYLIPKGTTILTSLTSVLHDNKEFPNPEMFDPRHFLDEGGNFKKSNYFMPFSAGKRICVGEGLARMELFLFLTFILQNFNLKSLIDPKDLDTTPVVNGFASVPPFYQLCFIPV
Sequence of 3',5'-cyclic-AMP phosphodiesterase 4B (Homo sapiens) (Q07343 whole entry, looked up): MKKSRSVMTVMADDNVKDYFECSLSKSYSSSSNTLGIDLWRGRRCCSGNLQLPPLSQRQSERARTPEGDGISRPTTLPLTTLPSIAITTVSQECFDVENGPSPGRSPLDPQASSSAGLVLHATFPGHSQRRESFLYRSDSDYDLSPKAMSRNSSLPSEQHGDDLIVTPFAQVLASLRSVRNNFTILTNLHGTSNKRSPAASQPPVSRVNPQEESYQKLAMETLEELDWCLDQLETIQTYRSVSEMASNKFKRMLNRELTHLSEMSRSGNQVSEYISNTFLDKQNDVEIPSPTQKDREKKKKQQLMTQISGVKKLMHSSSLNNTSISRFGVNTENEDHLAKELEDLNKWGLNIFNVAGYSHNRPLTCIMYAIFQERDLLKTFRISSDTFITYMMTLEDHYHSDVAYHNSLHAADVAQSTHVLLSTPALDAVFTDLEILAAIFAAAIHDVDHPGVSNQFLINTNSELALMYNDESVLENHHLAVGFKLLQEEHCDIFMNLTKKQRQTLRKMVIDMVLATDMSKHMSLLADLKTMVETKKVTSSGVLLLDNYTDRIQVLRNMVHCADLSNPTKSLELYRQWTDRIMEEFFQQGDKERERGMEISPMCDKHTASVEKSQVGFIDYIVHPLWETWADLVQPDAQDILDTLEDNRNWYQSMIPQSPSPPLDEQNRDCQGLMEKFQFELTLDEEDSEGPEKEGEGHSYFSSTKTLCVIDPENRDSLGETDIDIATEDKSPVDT

For the molecule `CC(=O)/C=C/C1C(C)=CCC(C)C1(C)C` (centres undefined), the Potency entry in [1], in [2] and in assay [3] was “inactive” each time.
As for `Cc1cccc(-c2[nH]c(C(C)(C)C)nc2-c2ccc3c(c2)OCO3)n1`, the Potency was 10.9 µM (active) in assay [1], 7.69 µM (active) in assay [2], 7.69 µM (active) in assay [3] and 17.8 µM (active) in [4].
`COc1cc2ncn(-c3cc(OCc4ccccc4S(C)(=O)=O)c(C#N)s3)c2cc1OC`: the Potency result in [1], in assay [3] and in [4] was “inactive” each time. For the same molecule, the Potency in assay [2] is 27.3 µM (active).
`COc1cccc2c1cc([N+](=O)[O-])c1c(C(=O)O)cc3c(c12)OCO3`: the Potency in assay [5] is > 46 µM (inactive). The result in assay [6] and in assay [11] was inactive. In addition, the Potency entry in [7], in assay [8], in assay [9], in assay [10], in assay [12] and in assay [1] was “inactive” each time. Moreover, the Potency result in [2], in assay [3] and in assay [13] was “inactive” in each case.
For the molecule `CCCCCC[C@@H](O)C/C=C\CCCCCCCC(=O)O`, the Potency entry in assay [1], in assay [2], in [3], in assay [15] and in assay [4] was “inactive” throughout. In addition, the molecule was called inactive in assay [14] and in assay [16]. In addition, in [17], the activity change, negative = inhibition was -16.6%.
Take `NC(=O)c1cccc2cn(-c3ccc([C@@H]4CCCNC4)cc3)nc12`: the Potency entry in assay [1], in assay [3] and in [18] was “inactive” in each case. For the same molecule, the Potency in [2] is 10.9 µM (active); in assay [19] it was 11.2 µM (active); in assay [20], 2.15 µM (active).
With `C=C[C@H]1CN2CC[C@@H]1C[C@@H]2[C@@H](O)c1ccnc2ccc(OC)cc12`, the outcome in assay [21] and in assay [22] was inactive. Further, the Potency entry in assay [1], in assay [2] and in [23] was “inactive” each time.
Regarding `CCCCC/C=C\C\C=C/C=C/C=C/[C@@H](O)[C@@H](O)CCCC(=O)O`, the activity change, negative = inhibition in [1] was -2.59% [at 0.757 µM] (inactive); in assay [3], -32.8% [at 0.757 µM] (inactive). The activity change, negative = reduced viability in assay [2] was 14.4% [at 0.757 µM] (inactive).
In the case of `NC(=O)c1c[nH]c2ccccc12`, the Potency result in [1], in assay [2] and in assay [3] was “inactive” each time.
In the case of `Cc1cc(OCCCS(C)(=O)=O)cc(C)c1-c1cccc(COc2ccc3c(c2)OC[C@H]3CC(=O)O)c1`, the Potency result in assay [1], in assay [2], in assay [3] and in assay [4] was “inactive” each time.
Consider `COc1cc(O)c2c(c1)C1OC1C[C@H](O)[C@H](O)C(=O)C=CC[C@H](C)OC2=O` (some centres undefined), for which the values for the Potency in assay [1], in assay [2] and in assay [3] were 34.3 µM (active), 38.5 µM (active) and 34.3 µM (active), respectively.
As to `CCOC1OC(=O)C[C@H]1NC(=O)[C@@H]1CCCN1C(=O)[C@@H](NC(=O)c1ccc(N)c(Cl)c1)C(C)(C)C` (some centres undefined), in [24], the parasite growth, % of DMSO control came out at 265%. Further, the parasite growth remaining, % of DMSO control (lower = more inhibition) in assay [25] was determined as 97.4%. The same molecule yielded a parasite growth, % of control (lower = inhibition) in assay [26] of 67.6%. In addition, the Potency entry in assay [1], in assay [2] and in [23] was “inactive” in each case.
Regarding `C=CCNc1c(O)cc2c(O)c1C[C@@H](C)C[C@H](OC)[C@@H](O)[C@@H](C)C=C(C)[C@H](OC(N)=O)[C@@H](OC)C=CC=C(C)C(=O)N2`, the Potency was 10.9 µM (active) in assay [1], 4.85 µM (active) in assay [2] and 4.85 µM (active) in assay [3].
